Results published in paper PMC7862700, “An all-to-all approach to the identification of sequence-specific readers for epigenetic DNA modifications on cytosine”.

Key:
Assay in all cases: DAPPL (digital affinity profiling via proximity ligation, sequencing); 10 mM Tris-HCl pH 7.5, 50 mM NaCl, 1 mM DTT, 4% glycerol, room temperature, 30 min; GST-TFs on glutathione beads, 16-mer random dsDNA library, 0.1% formaldehyde crosslink after washing; high values mean tight binding
[1] = biological target: T1, FLI1 (Homo sapiens, UniProt Q01543 1-452); conditions: protein: recombinant; tags: N-terminal GST; dsDNA, one strand shown
T1 sequence: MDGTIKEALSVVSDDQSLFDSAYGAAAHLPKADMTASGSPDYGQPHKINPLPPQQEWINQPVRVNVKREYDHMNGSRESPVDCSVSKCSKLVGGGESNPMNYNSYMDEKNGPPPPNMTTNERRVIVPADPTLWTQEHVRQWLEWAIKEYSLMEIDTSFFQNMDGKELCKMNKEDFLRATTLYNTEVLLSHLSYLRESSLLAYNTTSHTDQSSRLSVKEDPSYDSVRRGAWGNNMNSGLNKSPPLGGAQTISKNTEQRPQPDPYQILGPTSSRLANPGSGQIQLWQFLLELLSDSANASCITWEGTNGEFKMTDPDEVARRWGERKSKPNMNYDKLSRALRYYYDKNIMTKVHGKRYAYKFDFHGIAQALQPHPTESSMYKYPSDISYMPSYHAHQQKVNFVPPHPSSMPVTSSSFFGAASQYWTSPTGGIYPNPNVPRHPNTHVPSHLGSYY
Method in brief: (§1)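 Human transcription factors fused to GST were expressed in yeast, captured on glutathione beads, given DNA barcodes and pooled with a GST-only negative control. Pools were incubated with 200 nmole of a 16-mer random double-stranded DNA library in Tris/NaCl/DTT/glycerol buffer at room temperature for 30 min. They were then washed, crosslinked with 0.1% formaldehyde, proximity-ligated (BsaI/T4 ligase, 1 h, 37 °C), PCR-amplified and sequenced on an Illumina NextSeq500. Binding signal is each 6-mer's read frequency for a factor divided by its frequency for the GST control.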

[2] = biological target: T2, ELK1 (Homo sapiens, UniProt P19419 1-428); conditions: protein: recombinant; tags: N-terminal GST; dsDNA, one strand shown
T2 sequence: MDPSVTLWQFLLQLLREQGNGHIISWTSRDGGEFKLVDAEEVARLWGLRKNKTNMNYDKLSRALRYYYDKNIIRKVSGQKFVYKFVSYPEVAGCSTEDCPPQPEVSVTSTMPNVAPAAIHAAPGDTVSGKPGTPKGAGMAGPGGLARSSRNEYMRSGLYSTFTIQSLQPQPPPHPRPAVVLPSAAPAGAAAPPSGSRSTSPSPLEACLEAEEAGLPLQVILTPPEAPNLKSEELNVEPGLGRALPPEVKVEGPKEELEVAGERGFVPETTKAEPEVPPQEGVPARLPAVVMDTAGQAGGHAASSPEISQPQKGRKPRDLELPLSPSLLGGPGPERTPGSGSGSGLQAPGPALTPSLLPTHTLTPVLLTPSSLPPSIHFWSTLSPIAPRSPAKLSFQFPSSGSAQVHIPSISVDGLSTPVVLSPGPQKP
Method in brief: as §1

[3] = biological target: T3, GABPA (Homo sapiens, UniProt Q06546 1-454); conditions: protein: recombinant; tags: N-terminal GST; dsDNA, one strand shown
T3 sequence: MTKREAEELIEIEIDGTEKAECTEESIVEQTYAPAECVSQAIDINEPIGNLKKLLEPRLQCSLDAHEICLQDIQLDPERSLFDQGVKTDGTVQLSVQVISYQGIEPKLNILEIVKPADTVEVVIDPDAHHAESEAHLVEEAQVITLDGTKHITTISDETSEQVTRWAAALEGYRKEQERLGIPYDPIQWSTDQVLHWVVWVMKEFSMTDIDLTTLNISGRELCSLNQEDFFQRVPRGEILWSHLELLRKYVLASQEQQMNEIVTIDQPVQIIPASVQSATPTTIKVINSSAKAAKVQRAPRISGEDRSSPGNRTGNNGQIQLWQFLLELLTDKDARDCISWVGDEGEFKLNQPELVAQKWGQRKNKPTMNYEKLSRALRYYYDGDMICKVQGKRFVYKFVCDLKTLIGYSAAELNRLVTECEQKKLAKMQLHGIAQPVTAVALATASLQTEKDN
Method in brief: as §1

[4] = biological target: T4, ERG (Homo sapiens, UniProt P11308 1-479); conditions: protein: recombinant; tags: N-terminal GST; dsDNA, one strand shown
T4 sequence: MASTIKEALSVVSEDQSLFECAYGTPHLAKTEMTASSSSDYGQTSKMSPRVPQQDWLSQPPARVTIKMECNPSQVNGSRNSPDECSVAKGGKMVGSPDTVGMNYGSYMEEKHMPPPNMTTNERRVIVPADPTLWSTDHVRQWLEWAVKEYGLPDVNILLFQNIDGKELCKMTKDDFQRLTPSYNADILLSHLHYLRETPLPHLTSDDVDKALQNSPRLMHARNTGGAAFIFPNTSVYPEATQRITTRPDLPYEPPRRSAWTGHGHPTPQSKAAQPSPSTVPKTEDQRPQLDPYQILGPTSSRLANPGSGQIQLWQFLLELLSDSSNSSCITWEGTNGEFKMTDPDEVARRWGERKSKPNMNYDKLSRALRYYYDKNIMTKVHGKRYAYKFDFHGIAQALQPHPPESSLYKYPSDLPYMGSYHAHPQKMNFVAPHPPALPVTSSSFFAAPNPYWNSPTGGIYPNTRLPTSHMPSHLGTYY
Method in brief: as §1

[5] = biological target: ELF1 (Homo sapiens, UniProt P32519 1-619); conditions: protein: recombinant; tags: N-terminal GST; dsDNA, one strand shown
ELF1, sequence (P32519 whole entry): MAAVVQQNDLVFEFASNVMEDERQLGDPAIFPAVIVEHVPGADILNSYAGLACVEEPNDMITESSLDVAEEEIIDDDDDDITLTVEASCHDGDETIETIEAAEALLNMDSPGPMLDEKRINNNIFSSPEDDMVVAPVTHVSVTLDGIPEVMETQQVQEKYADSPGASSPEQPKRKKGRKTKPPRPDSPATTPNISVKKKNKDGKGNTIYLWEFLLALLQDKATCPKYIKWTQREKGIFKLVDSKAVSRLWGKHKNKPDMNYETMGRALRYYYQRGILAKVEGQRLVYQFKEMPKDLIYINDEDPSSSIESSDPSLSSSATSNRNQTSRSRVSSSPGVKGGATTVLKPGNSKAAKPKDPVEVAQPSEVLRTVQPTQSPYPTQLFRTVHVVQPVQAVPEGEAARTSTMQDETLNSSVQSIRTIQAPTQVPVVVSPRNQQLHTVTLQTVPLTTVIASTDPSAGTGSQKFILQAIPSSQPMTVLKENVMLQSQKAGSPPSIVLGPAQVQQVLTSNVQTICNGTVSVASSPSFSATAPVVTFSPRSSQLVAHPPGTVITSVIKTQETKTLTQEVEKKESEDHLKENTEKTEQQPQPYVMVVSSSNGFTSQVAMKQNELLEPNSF
Method in brief: as §1

[6] = biological target: T5, EHF (Homo sapiens, UniProt Q9NZC4 1-300); conditions: protein: recombinant; tags: N-terminal GST; dsDNA, one strand shown
T5 sequence: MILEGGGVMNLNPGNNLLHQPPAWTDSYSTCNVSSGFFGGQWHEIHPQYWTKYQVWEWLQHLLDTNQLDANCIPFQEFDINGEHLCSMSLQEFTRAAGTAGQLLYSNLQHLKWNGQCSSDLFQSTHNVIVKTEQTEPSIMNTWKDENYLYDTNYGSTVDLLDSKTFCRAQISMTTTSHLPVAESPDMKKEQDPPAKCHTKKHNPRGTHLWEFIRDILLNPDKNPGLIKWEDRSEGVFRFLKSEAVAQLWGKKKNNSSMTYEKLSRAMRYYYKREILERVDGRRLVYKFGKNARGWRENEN
Method in brief: as §1

[7] = biological target: SPI1 (Homo sapiens, UniProt P17947 1-270); conditions: protein: recombinant; tags: N-terminal GST; dsDNA, one strand shown
Method in brief: as §1

[8] = biological target: SPIB (Homo sapiens, UniProt Q01892 1-262); conditions: protein: recombinant; tags: N-terminal GST; dsDNA, one strand shown
SPIB, sequence (Q01892 whole entry): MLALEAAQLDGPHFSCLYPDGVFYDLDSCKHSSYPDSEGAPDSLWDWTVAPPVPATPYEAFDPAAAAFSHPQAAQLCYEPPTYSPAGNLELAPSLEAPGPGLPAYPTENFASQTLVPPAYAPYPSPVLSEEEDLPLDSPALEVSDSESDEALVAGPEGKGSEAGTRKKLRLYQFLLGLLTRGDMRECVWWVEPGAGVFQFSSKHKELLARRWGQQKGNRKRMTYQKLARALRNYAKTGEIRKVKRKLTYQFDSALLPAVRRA
Method in brief: as §1

[9] = biological target: T6, ELK3 (Homo sapiens, UniProt P41970 1-407); conditions: protein: recombinant; tags: N-terminal GST; dsDNA, one strand shown
T6 sequence: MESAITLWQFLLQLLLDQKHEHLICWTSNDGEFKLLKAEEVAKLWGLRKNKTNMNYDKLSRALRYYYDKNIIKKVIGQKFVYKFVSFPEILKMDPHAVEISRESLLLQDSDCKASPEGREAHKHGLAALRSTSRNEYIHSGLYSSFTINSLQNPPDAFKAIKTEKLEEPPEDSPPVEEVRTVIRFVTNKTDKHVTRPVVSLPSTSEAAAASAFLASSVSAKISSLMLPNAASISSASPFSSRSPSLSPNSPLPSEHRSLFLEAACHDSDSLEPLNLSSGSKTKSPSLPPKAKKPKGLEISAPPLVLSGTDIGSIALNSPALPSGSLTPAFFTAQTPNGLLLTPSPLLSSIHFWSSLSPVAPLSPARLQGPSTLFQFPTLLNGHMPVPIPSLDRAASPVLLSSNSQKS
Method in brief: as §1

[10] = biological target: T7, FEV (Homo sapiens, UniProt Q99581 1-238); conditions: protein: recombinant; tags: N-terminal GST; dsDNA, one strand shown
T7 sequence: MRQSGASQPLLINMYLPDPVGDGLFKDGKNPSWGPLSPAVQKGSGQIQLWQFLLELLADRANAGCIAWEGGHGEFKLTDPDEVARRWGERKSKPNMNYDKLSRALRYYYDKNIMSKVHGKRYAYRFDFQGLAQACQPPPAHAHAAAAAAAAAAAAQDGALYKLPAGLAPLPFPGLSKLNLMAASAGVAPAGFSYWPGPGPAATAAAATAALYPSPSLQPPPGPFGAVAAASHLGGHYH
Method in brief: as §1

[11] = biological target: ETV5 (Homo sapiens, UniProt P41161 1-510); conditions: protein: recombinant; tags: N-terminal GST; dsDNA, one strand shown
ETV5, sequence (P41161 whole entry): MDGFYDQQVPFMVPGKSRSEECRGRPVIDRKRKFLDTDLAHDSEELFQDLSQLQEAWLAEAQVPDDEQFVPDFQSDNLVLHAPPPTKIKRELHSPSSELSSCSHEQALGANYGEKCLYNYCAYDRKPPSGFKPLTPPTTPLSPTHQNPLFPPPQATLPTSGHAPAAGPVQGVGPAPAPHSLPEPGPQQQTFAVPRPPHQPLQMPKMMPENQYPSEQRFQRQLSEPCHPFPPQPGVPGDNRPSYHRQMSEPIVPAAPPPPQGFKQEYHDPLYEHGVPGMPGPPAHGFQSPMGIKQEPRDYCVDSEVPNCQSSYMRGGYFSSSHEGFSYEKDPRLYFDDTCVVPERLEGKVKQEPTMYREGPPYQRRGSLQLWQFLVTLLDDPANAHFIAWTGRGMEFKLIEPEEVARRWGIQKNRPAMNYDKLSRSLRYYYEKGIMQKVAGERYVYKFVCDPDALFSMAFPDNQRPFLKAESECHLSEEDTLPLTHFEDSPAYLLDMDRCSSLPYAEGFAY
Method in brief: as §1

[12] = biological target: HSF1 (Homo sapiens, UniProt Q00613 1-529); conditions: protein: recombinant; tags: N-terminal GST; chain copies: 3; dsDNA, one strand shown
HSF1, sequence (Q00613 whole entry): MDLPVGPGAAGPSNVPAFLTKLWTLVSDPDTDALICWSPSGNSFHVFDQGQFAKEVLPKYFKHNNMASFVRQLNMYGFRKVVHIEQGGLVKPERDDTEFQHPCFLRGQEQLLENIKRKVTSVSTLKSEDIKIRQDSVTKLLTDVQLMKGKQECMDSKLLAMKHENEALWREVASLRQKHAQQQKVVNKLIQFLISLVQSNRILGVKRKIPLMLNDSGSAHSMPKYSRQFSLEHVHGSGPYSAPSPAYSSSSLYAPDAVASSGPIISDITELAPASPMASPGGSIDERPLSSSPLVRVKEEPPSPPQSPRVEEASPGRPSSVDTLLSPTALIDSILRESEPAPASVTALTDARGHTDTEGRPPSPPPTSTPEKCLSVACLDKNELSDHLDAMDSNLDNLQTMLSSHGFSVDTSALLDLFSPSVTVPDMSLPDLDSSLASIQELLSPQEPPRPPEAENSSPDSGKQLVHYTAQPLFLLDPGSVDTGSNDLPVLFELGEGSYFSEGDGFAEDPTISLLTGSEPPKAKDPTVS
Method in brief: as §1

[13] = biological target: T8, SPIC (Homo sapiens, UniProt Q8N5J4 1-248); conditions: protein: recombinant; tags: N-terminal GST; dsDNA, one strand shown
T8 sequence: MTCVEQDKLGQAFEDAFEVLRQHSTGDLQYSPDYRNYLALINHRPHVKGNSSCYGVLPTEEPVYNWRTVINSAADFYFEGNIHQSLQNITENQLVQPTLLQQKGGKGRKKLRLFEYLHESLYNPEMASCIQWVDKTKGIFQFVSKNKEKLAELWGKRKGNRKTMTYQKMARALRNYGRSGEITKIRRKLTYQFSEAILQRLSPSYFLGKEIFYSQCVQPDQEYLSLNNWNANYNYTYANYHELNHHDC
Method in brief: as §1

[14] = biological target: ELF4 (Homo sapiens, UniProt Q99607 1-663); conditions: protein: recombinant; tags: N-terminal GST; dsDNA, one strand shown
ELF4, sequence (Q99607 whole entry): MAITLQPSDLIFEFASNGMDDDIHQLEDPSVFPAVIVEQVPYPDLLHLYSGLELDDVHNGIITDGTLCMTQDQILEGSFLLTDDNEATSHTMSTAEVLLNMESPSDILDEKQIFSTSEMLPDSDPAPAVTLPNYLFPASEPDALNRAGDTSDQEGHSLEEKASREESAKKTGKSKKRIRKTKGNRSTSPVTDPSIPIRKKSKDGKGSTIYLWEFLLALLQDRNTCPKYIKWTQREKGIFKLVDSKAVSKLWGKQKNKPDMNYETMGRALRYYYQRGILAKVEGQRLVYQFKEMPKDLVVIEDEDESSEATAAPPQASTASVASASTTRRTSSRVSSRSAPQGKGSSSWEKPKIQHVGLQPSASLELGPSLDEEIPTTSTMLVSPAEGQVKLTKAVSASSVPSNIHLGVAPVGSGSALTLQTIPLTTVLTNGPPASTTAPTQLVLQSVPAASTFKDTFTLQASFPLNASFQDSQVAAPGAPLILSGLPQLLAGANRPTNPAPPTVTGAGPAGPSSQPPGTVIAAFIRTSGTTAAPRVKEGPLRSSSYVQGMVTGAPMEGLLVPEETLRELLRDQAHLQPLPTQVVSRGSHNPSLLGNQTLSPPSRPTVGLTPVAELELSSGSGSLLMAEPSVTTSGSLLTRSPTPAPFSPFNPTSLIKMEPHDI
Method in brief: as §1

[15] = biological target: T9, ELK4 (Homo sapiens, UniProt P28324-2 1-405); conditions: protein: recombinant; tags: N-terminal GST; dsDNA, one strand shown
T9 sequence: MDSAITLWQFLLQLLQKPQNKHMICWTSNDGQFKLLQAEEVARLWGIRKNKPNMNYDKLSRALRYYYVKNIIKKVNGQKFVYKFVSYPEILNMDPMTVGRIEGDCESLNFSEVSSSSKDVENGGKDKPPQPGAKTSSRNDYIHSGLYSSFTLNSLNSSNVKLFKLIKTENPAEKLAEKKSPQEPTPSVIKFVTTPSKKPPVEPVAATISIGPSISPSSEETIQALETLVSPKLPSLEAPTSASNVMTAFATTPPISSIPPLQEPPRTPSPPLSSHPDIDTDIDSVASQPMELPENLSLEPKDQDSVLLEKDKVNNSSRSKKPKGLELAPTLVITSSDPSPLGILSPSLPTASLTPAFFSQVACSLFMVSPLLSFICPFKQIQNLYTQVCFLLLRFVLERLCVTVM
Method in brief: as §1

[16] = biological target: T10, ETV2 (Homo sapiens, UniProt O00321 1-342); conditions: protein: recombinant; tags: N-terminal GST; dsDNA, one strand shown
T10 sequence: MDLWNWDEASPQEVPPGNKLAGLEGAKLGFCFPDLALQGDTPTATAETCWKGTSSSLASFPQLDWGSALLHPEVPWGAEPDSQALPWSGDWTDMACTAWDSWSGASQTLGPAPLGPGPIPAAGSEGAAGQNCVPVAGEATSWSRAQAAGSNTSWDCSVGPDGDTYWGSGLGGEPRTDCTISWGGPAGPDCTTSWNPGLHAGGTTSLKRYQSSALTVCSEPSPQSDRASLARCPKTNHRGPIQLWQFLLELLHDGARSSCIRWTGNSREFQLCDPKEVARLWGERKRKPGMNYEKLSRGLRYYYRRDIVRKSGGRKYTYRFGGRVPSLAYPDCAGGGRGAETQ
Method in brief: as §1

[17] = biological target: T11, ELF3 (Homo sapiens, UniProt P78545 1-371); conditions: protein: recombinant; tags: N-terminal GST; dsDNA, one strand shown
T11 sequence: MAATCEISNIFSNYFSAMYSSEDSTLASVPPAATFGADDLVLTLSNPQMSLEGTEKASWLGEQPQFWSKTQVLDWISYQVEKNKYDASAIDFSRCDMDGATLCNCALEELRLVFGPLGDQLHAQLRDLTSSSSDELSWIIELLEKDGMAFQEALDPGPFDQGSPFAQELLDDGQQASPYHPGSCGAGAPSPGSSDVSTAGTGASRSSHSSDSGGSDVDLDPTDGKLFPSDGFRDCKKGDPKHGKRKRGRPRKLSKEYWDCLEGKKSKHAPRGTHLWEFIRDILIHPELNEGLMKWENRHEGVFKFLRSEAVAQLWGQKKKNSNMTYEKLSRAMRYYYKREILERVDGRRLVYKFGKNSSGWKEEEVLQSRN
Method in brief: as §1

[18] = biological target: CRX (Homo sapiens, UniProt O43186 1-299); conditions: protein: recombinant; tags: N-terminal GST; dsDNA, one strand shown
CRX, sequence (O43186 whole entry): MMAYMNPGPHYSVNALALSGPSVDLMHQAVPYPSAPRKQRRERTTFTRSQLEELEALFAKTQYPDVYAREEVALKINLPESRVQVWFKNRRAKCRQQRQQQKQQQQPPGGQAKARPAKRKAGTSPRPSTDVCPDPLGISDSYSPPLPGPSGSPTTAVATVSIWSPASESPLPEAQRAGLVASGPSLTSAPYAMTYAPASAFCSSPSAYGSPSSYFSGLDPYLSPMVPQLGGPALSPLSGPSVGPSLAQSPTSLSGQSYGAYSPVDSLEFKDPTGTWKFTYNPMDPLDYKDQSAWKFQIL
Method in brief: as §1

[19] = biological target: ETV1 (Homo sapiens, UniProt P50549 1-477); conditions: protein: recombinant; tags: N-terminal GST; dsDNA, one strand shown
ETV1, sequence (P50549 whole entry): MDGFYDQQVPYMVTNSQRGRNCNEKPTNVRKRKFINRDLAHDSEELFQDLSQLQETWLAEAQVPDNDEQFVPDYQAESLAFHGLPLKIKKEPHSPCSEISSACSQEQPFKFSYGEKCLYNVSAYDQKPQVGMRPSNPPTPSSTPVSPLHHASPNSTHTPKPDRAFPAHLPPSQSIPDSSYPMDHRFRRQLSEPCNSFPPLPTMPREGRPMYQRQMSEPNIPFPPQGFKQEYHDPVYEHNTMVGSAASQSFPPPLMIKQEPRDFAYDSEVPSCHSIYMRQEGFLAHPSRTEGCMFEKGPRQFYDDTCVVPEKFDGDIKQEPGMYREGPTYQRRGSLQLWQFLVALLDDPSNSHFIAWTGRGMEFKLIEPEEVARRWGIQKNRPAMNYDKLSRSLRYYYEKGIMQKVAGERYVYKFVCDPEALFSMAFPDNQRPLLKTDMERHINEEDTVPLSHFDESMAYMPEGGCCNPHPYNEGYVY
Method in brief: as §1

## CCACTT
[1]
  binding signal: 1.86 fold enrichment (6-mer frequency, TF over GST control)
[2]
  binding signal: 1.86 fold enrichment (6-mer frequency, TF over GST control)
[3]
  binding signal: 1.81 fold enrichment (6-mer frequency, TF over GST control)
[4]
  binding signal: 2.02 fold enrichment (6-mer frequency, TF over GST control)
[5]
  binding signal: 1.85 fold enrichment (6-mer frequency, TF over GST control)
[6]
  binding signal: 1.93 fold enrichment (6-mer frequency, TF over GST control)
[7]
  binding signal: 2.41 fold enrichment (6-mer frequency, TF over GST control)
[8]
  binding signal: 1.74 fold enrichment (6-mer frequency, TF over GST control)
[9]
  binding signal: 1.83 fold enrichment (6-mer frequency, TF over GST control)
[10]
  binding signal: 2.3 fold enrichment (6-mer frequency, TF over GST control)
[11]
  binding signal: 1.99 fold enrichment (6-mer frequency, TF over GST control)
[12]
  binding signal: 1.25 fold enrichment (6-mer frequency, TF over GST control)
[13]
  binding signal: 1.63 fold enrichment (6-mer frequency, TF over GST control)
[14]
  binding signal: 1.98 fold enrichment (6-mer frequency, TF over GST control)
[15]
  binding signal: 1.77 fold enrichment (6-mer frequency, TF over GST control)
[16]
  binding signal: 1.91 fold enrichment (6-mer frequency, TF over GST control)
[17]
  binding signal: 1.59 fold enrichment (6-mer frequency, TF over GST control)
[18]
  binding signal: 1.36 fold enrichment (6-mer frequency, TF over GST control)
[19]
  binding signal: 1.95 fold enrichment (6-mer frequency, TF over GST control)
